Screening results as filed in PubChem BioAssay.
Vaccinia Venus: vaccinia inhibition (Venus reporter); Vaccinia virus Venus reporter expression, fluorescence; Potency, µM (doses to about 36.5 µM), inactives show top-dose activity change, negative = inhibition, most hits filed as inhibitors; 0.46% of 330,000 active; AID 720580; calls by dose curve; tested in A549 cells; also: potency is read from the fitted curve at half-maximal effect; nearly all actives have a fitted effect of over 30% in size
HCV inhibitor: inhibitors of hepatitis C virus infection. Huh7.5.1 HCVcc-Cre infection, luciferase reporter, 44 h. Potency, µM (titrated, usually from 41.8 µM), without a hit: at the highest dose activity change, negative = inhibition, most hits filed as inhibitors. 3.4% of 340,000 active; active = well fitted inhibition curve with a large enough effect; inconclusive = small, poorly fitted or top-dose-only effect, or another doubt; inactive = no such curve, though single readings can be large or run the other way; also: potency is read from the fitted curve at half-maximal effect
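A cell-based infection assay in which seeded cells (1,000 per well) receive test compound after 4 h, are inoculated with HCVcc-Cre at approximately 0.5 moi, and are incubated 44 h before luminescence detection.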
FMDV antiviral: blocks foot and mouth disease virus. FMDV antiviral cell-based qHTS. Potency, µM (doses to about 57.9 µM), for the others: at the top dose activity change, negative = inhibition, most hits filed as inhibitors. 1.2% of 410,000 active. AID 1159524; calls by dose curve; tested in HEK293T cells; also: read-out not given here; potency is read from the fitted curve at half-maximal effect; nearly all actives have a fitted effect of over 45% in size
HCMV antiviral: inhibitors of human cytomegalovirus. HFF cells, HCMV-luciferase reporter, 72 h; stronger effect = lower value. activity change, negative = inhibition, % at 57.5 µM. 4.5% of 410,000 active; in the data active = activity change below about -60%; inconclusive = no clear call, values can overlap the other calls; inactive = above about -39%
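Compounds were evaluated in HFFs infected with an HCMV luciferase reporter virus (MOI 1 PFU/cell). Luciferase in lysates collected 72 h post infection served as the replication measure.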
Vaccinia mCherry: vaccinia inhibition (mCherry reporter) | 0.63% of 310,000 active | Potency, µM (top dose mostly 36.5 µM), inactives show at the top dose activity change, negative = inhibition, usual class: inhibitors | Vaccinia virus mCherry reporter infection, fluorescence; calls by dose curve; tested in A549 cells; also: potency is read from the fitted curve at half-maximal effect; nearly all actives have a fitted effect of over 35% in size
* marks the source's active call; other numbers are inactive results; i = inactive; ? = inconclusive; / = no result given; [ ] = remark or other dose. Sampled rows, rich in hits. Any-hit rate of the full collection: about 7.3%. % is scaled to controls: 0 for no effect and ±100 for the full control effect.

SMILES	Vaccinia Venus	HCV inhibitor	FMDV antiviral	HCMV antiviral	Vaccinia mCherry
O=C1c2ccc(-c3nc4ccccc4o3)cc2C(=O)N1Cc1ccccc1	-9.0%	-11.1%	4.3%	-105.1*	-7.2%
CCn1c(NCc2cc(Br)ccc2NS(=O)(=O)c2ccc(C)cc2)nc2ccccc21	-23.9%	10µM*	3.5%	-12.4	/
COc1cccc(N2CCN(C(=O)c3cnc4c(-c5ccc(F)cc5)c(C)nn4c3C)CC2)c1	-13.7%	/	-12.7%	2.3	-5.9%
CC(C)NS(=O)(=O)c1ccc(CCC(=O)Nc2cc(Cl)ccc2Oc2ccccc2)cc1	?	6.31µM*	?	/	/
COc1ccc(Cn2c(C(=O)O)c(CNCc3ccco3)c3ccc(OC)cc32)cc1	-8.6%	/	-2.8%	-19.3	0.3%
COc1cccc2c1OC[C@@H](CO)[C@H]2N(C)C(=O)Nc1ccc(Cl)cc1Cl	-17.9%	?	-2.1%	-61.6*	i
COc1ccc(Cc2nnc(N/N=C/c3ccc(O)cc3)[nH]c2=O)cc1OC	?	0.891µM*	-24.6%	-99.7*	1.12µM*
COc1ccc(-n2c(=O)c3ccccc3n(Cc3ccc(F)cc3Cl)c2=O)cc1OC	-7.3%	/	-13.1%	26.1	-7.8%
COc1ccc(CCNC(=O)c2ccc3c(c2)NC(=O)CS3)cc1OC	-10.1%	-18.0%	-1.7%	0.0	i
Cc1onc(-c2ccccc2)c1-c1ccnc(N)n1	-23.7%	7.6%	-15.7%	48.9	-20.7%
C/C(=N\NC(=S)Nc1c(C)cccc1C)c1cc2ccccc2o1	?	?	-26.4%	-33.0	7.08µM*
Cc1oc(-c2ccccc2NC(=O)C2CCCO2)nc1CNC(=O)c1cc(Cl)ccc1F (stereo unspecified)	-2.7%	/	-8.8%	/	-10.1%
CCCCCn1c(-c2ccc(OC)c(OC)c2)nc2ccccc21	-6.3%	/	-18.3%	2.7	7.1%
C[C@@]12C(=O)OC(=O)[C@]1(C)C1CCC2O1	1.26µM*	0.501µM*	?	-98.5*	1.12µM*
COc1ccc(-c2noc(CSc3nc(N)cc(=O)[nH]3)n2)cc1	-12.0%	25.1µM*	-35.8%	-28.4	-12.2%
COCCNc1ncnc2c1[nH]c1ccccc12	-20.0%	?	?	23.1	-24.2%
O=C(CCCn1ccc2cc(S(=O)(=O)N3CCCC3)ccc21)NCc1ccc(Cl)cc1	-28.6%[7.34 µM]	/	?	-86.8*	-26.4%[7.34 µM]
CCCCCNC(=O)C(=O)C(=O)c1cc(OC)c(OC)c(OC)c1	/	/	/	17.6	/
Cc1ccc2nc(C3CCCN(C(=S)Nc4cccc(C)c4C)C3)[nH]c2c1 (stereo unspecified)	?	1.78µM*	/	?	?
CCc1cccc(Nc2c([N+](=O)[O-])cc(C(=O)N3CC(=O)Nc4ccccc43)cc2[N+](=O)[O-])c1	-17.9%	14.1µM*	?	0.5	-3.2%
COc1ccc2nc(NC(=O)c3ccc(S(=O)(=O)N4CCCC(C)C4)cc3)sc2c1 (stereo unspecified)	-13.0%	/	-0.6%	10.3	-12.3%
CS(=O)(=O)N1CCC2(CCN(c3ccccn3)CC2)CC1	/	/	5.2%	/	/
O=C(Nc1ccc(Br)cc1)c1ccc(F)c(S(=O)(=O)NCc2cccs2)c1	?	5.01µM*	-0.5%	-92.3*	?
CC(=O)Nc1ccc(-c2ccc(NC(C)=O)cc2)cc1	-10.4%	7.8%	59.2%	20.5	i
CCOC(=O)c1cc(NC(=O)c2cnccn2)cc(C(=O)OCC)c1	-8.0%	3.9%	9.0%	-92.5*	-6.6%
SMILES	Vaccinia Venus	HCV inhibitor	FMDV antiviral	HCMV antiviral	Vaccinia mCherry
O=C(Nc1ccccn1)C1CCN(c2ncnc3c2nc2n3CCCCC2)CC1	/	?	?	-84.3*	/
O=C(Nc1ccc(OC(F)(F)F)cc1)C1CCN(S(=O)(=O)c2cccs2)CC1	?	/	?	-88.4*	?
CCCCCCSc1ccc(-c2nc3ccc(C)cn3c2NCc2ccccc2)cc1OC	-20.1%	-8.2%	-1.1%	64.1	?
O=C(Nc1cc(Sc2ccccn2)cc([N+](=O)[O-])c1)c1ccc(Cl)cc1	10µM*	10µM*	28.2µM*	-17.6	/
N#Cc1cccc(NC(=O)C2CCN(c3nc(-c4ccc(Cl)cc4)no3)CC2)c1	-11.6%[7.34 µM]	/	25.1µM*	?	-12.1%[7.34 µM]
COc1ccc(-c2ccc(S(=O)(=O)NCC3CCCO3)cc2)cc1 (stereo unspecified)	-12.6%	?	19.8%	/	-13.8%
O=c1c2sc3ccccc3c2n(Cc2cccc(C(F)(F)F)c2)c(=O)n1Cc1ccc(F)cc1	-19.8%	/	-0.1%	-21.7	-24.7%
COC(=O)c1cc2n(n1)CCN(Cc1ccc(F)cc1)C2=O	-13.9%	-5.1%	-6.8%	-105.5*	/
Cc1ccc(NC(=O)Cn2c(=O)n(Cc3ccco3)c(=O)c3oc4ccccc4c32)cc1C	-22.4%	/	-23.1%	1.1	?
CCc1nc(-c2ccc(-c3ccc(OC)cc3)nc2OC)no1	/	?	30.3%	28.4	/
Cc1ccc(C)c(CN2C(=O)c3ccccc3S(=O)(=O)c3ccc(C(=O)N4CCN(c5ccccc5F)CC4)cc32)c1	-4.1%	/	4.4%	?	-5.6%
CCc1cccc2c(C(=O)CN3C(=O)NC(C)(c4cccc5ccccc45)C3=O)c[nH]c12 (stereo unspecified)	?	?	?	53.6	?
O=C(Nc1nonc1NC(=O)c1cccs1)c1cccs1	?	3.98µM*	?	-93.4*	?
O=C(NCCc1csc(-c2ccc(Cl)cc2)n1)c1ccco1	3.7%	11.2µM*	?	6.8	-15.0%
N#C/C(=C\c1cccc(NC(=O)c2ccccc2Cl)c1)C(=O)NCCc1ccccc1	-5.1%	?	28.2µM*	?	-25.2%
Cc1ccc(-n2nc(C)c(C(=O)NCCCN3CCN(c4ccc(F)cc4)CC3)c2-n2cccc2)cc1	-26.6%	/	-21.7%	-70.1*	?
Cc1cc(Nc2cccc(Br)c2)n2c(nc3ccccc32)c1C#N	-27.8%	/	?	-38.0	?
COCc1nnc(NC(=O)c2ccc(S(=O)(=O)N3CCCc4ccccc43)cc2)o1	?	12.6µM*	-23.9%	-78.4*	?
N#Cc1c(NCCN)nc(NCc2ccccc2)c2c1CCN(Cc1ccccc1)C2	-21.0%	?	-16.6%	/	-8.4%
CCc1ccccc1NC(=O)CN1C(=O)C2CCCN2c2ccc(S(=O)(=O)N(CC)CC)cc21 (stereo unspecified)	4.0%	/	-4.2%	11.2	-5.1%
CC(=O)Nc1ccc(C#Cc2ccc(NC(C)=O)cc2)cc1	-5.9%	-5.5%	/	-72.1*	-15.8%
